An excerpt weighted towards active compounds, which were near 2.4% of everything screened.
D2 ag-1: HTS Assay for Allosteric Agonists of the Human D2 Dopamine Receptor: Primary Screen for Agonists; HEK293 T-REx D2 cells, calcium flux agonist mode; 340,000 tested, 0.53% active; D(2) dopamine receptor (Homo sapiens), P14416; activation, % at 2 µM;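 active means activation over 3 SD above normal in the single-dose calcium agonist read, cut at about 30% in these data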; further: 0% is about no effect
Target sequence (P14416 whole entry, looked up): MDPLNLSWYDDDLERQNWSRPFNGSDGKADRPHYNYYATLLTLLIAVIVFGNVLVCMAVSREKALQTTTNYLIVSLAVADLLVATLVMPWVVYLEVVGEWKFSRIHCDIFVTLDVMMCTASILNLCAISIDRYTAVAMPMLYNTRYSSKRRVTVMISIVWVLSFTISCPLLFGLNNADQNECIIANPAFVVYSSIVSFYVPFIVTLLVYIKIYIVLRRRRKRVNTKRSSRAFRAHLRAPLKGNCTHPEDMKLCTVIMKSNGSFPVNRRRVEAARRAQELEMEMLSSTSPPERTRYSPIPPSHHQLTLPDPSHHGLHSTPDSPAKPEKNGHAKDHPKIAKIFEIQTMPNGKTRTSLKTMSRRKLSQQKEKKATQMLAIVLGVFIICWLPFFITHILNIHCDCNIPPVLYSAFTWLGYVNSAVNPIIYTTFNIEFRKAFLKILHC
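Calcium-flux readout, 1 cycle/sec over 180 s following compound pin transfer, in inducible HEK293 Trex D2 cells (force-coupled); dopamine controls included. Positive calcium responses during this window marked compounds as potential agonists.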
D2 antag: HTS Assay for Allosteric Antagonists of the Human D2 Dopamine Receptor: Primary Screen for Antagonists | HEK293 TREx D2 cells, calcium flux, dopamine EC80 | inhibition, % at 10 µM | 340,000 tested, 2% active | AID 485344, 2010; in the data active means inhibition above about 30%; inactive means below that, where a call was filed; further: 0% is about no effect
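Measurement of antagonist activity uses fluorescent calcium dye in inducible HEK293 T-REx D2 cells: 10 s baseline, compound addition with 180 s read, EC80 dopamine addition with a further 180 s read.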
D2 PAM-1: Beta-Arrestin HTS for Positive Allosteric Modulators of the Human D2 Dopamine Receptor: Potentiators; DiscoveRx D2 beta-arrestin cells, luminescence, 90 min; 100% = 57 uM dopamine signal; AID 624464, 2012; 360,000 tested, 0.23% active; potentiation, % (concentration not given with the values); in the data active means potentiation above about 50%; inconclusive means mostly about 30% to 49%
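D2 cells co-treated with compound plus 50 nM dopamine (EC20) for 90 min at 37 deg C to detect potentiation. Beta-arrestin recruitment was read as enzyme-fragment luminescence after 1 h at ambient temperature. Full response was set by 57 uM dopamine.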
D2 ag-2: Beta-Arrestin HTS for Positive Allosteric Modulators of the Human D2 Dopamine Receptor: Agonists. 360,000 tested, 0.084% active. activation, % (concentration not given with the values). DiscoveRx PathHunter D2 beta-arrestin, luminescence, 90 min; 100% = 57 uM dopamine signal. D(2) dopamine receptor (Homo sapiens), P14416. AID 624465, 2012; in the data active means activation above about 40%; inconclusive means between about 15% and that limit
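Agonist mode: compounds alone added to overnight-plated D2 PathHunter cells for 90 min at 37 C, with 57 uM final dopamine (EC100) defining full response. Beta-arrestin recruitment detected by chemiluminescent reagent, read after 1 h at ambient temperature.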
D2 PAM-2: HTS Assay for Positive Allosteric Modulators of the Human D2 Dopamine Receptor: Primary Screen for Potentiators; D(2) dopamine receptor (Homo sapiens), P14416; HEK293 T-REx D2, calcium flux, EC20 dopamine potentiation; potentiation, % at 10 µM; 340,000 tested, 0.34% active; AID 485347, 2010;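 active means potentiation over 3 SD above the plate norm, cut at about 30% in these data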; further: 0% is about no effect
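Calcium flux readout, no-wash dye, 1 read/s. Inducible HEK293 Trex D2 line, overnight 30 C. Compound alone 180 s (agonist flags), then EC20 dopamine, another 180 s to score potentiation.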
D3 arrestin ag: qHTS of D3 Dopamine Receptor Agonist: D3 Dopamine Receptor B-arrestin Agonist Confirmatory Assay | shares compounds with D2 ag-1 | DiscoveRx D3 beta-arrestin cells, luminescence, 90 min | 2,300 tested, 4% active | Potency, µM (titrated, usually from 76.9 µM), for inactives: at the highest dose activation, most hits filed as activators;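 further: potency means the concentration at half of the fitted maximal effect; 100% = dopamine control response; nearly all actives have a fitted effect of over 70% in size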
D2 ag-3: qHTS of D3 Dopamine Receptor Agonist: D2 Dopamine Receptor B-arrestin Agonist Counterscreen; 2,300 tested, 5.9% active; AID 720507, 2013; Potency, µM (series often up to 76.9 µM), for inactives: top-dose activation, hits mostly activators; DiscoveRx PathHunter D2 beta-arrestin, luminescence, 90 min; response scale: percent relative to full dopamine signal; shares compounds with D2 ag-1; further: potency means the concentration at half of the fitted maximal effect; % of control where 0% means no effect; nearly all actives have a fitted effect of over 70% in size
Starred values were filed as active, the others as inactive; ? = inconclusive; . = no result given. Unless noted, the call rests on the fitted dose curve; in most records, active means well fitted activation curve with a large enough effect; inconclusive means small, poorly fitted or top-dose-only effect; inactive means flat fitted curve, though single readings scatter.

SMILES	D2 ag-1	D2 antag	D2 PAM-1	D2 ag-2	D2 PAM-2	D3 arrestin ag	D2 ag-3
CCCCNc1nc2c(S(=O)(=O)c3ccc(Br)cc3)nnn2c2ccsc12	-0.3	.	.	.	-2.4	.	.
O=C(Cn1ccc2ccccc2c1=O)N1CCN(Cc2ccc3c(c2)OCO3)CC1	30.2*	0.2	-3.8	-3.6	-9.3	2.7%	9.1%
CC1CN(C(=O)c2ccccc2OCc2ccc(Cl)cc2Cl)CC(C)O1 (configuration not stated)	-0.2	-14.8	-1.8	-2.7	-5.8	-7.3%	-1.5%
CCOc1ccc(OCCOCCN2CCCC2)cc1	0.8	-15.0	13.1	-2.0	8.6	.	.
COc1ccc(-c2csc(NCc3ccco3)n2)cc1	-0.3	-9.7	-9.3	-5.7	8.3	.	.
c1ccc(N2CCN(CCc3nnc4n3CCCCC4)CC2)cc1	32.2*	26.8	-20.1	5.1	10.7	-1.7%	8.4%
O=S(=O)(NCC(c1cccnc1)N1CCN(c2ccccc2)CC1)c1cccs1 (configuration not stated)	15.0	-18.0	9.2	9.3	-8.0	-3.8%	4.1%
CC(C)N1CCN(Cc2cccc(-c3ccco3)c2)CC1CCO (configuration not stated)	0.0	14.0	-15.7	2.9	-3.2	-7.7%	-6.3%
COc1cccc(NC(=O)CCc2nc(-c3cc(OC)c(OC)c(OC)c3)no2)c1	-0.8	.	.	.	-7.0	.	.
Cc1ccc(C2=Nc3ccccc3NC(c3ccncc3)=N2)cc1	-1.1	.	.	.	-2.7	.	.
CCCn1c2ccccc2c2nnc(SCC(=O)OC)nc21	0.4	-23.6	-2.3	-3.1	13.5	.	.
c1ccc(CCCN2CCN(c3ccccc3)CC2)cc1	13.1	78.9*	-5.5	12.1	-24.7	4.7%	13.5%
CCCCC(O)CN1CCC(c2ccccc2)CC1 (configuration not stated)	52.0*	48.3*	-47.2	-0.6	-25.3	-10.4%	2.0%
COc1cccc(NS(=O)(=O)c2ccc(S(=O)(=O)N3CCCC3)cc2)c1	-0.2	-18.4	-2.4	-1.9	17.4	.	.
CC(CCc1ccccc1)NCC#N (configuration not stated)	56.7*	33.6*	-7.8	8.3	-17.4	8.0%	6.5%
O=C(O)c1ccccc1SCC(=O)N1CCCCC1	-0.1	-0.2	3.3	-0.6	3.2	.	.
COc1ccc(CCNC(=O)CSc2cn(CCNC(=O)c3ccccc3F)c3ccccc23)cc1OC	-0.8	.	.	.	-4.3	.	.
COc1ccc(-c2nc(CSc3nncn4c3cc3sccc34)c(C)o2)cc1OC	-0.3	.	.	.	2.0	.	.
Cc1ccccc1CNC(=O)C(=O)NCC(c1cccs1)S(=O)(=O)c1ccc(Cl)cc1 (configuration not stated)	1.0	.	.	.	3.1	.	.
Cc1cccc(OCC(O)CN2CCN(c3ccccn3)CC2)c1C (configuration not stated)	72.1*	78.2*	-21.2	?	-21.2	21.2%	?
O=C(c1cccs1)N1CCN(Cc2ccncc2)CC1	62.6*	21.4	3.1	14.0	-20.0	12.6%	?
CC1=CC(C)C(/C=N/N=C(N)N)C(C)C1 (configuration not stated)	28.4	19.4	-5.6	-2.9	-3.0	-1.3%	-3.9%
CCOc1cc(CN2CCN(C(=O)c3ccco3)CC2)ccc1OC	98.9*	74.3*	63.4*	?	-28.8	-3.1%	25.1µM*
CCOC(=O)N1CCN(C(=O)c2ccc3ccccc3c2)CC1	0.1	-1.0	3.2	-4.1	-4.4	.	.
CCN1CCN(C(=O)Nc2cccc(C(F)(F)F)c2)CC1	0.3	-3.6	-6.8	1.2	-5.9	.	.
SMILES	D2 ag-1	D2 antag	D2 PAM-1	D2 ag-2	D2 PAM-2	D3 arrestin ag	D2 ag-3
COc1ccc(CN2CCC(Cc3ccccc3)CC2)cc1OC	-0.2	19.0	-28.1	-5.9	-16.7	.	.
O=C(Nc1cc(Cl)ccc1Cl)c1cc(S(=O)(=O)N2CCCc3ccccc32)ccc1F	.	.	.	.	4.9	.	.
COc1ccc(NC(=O)CN2CCN(c3ccccc3F)CC2)c(OC)c1	.	.	.	.	-22.4	.	.
O/C=c1\ccc2cccc3nc(C(F)(F)F)nc1c23	3.1	-19.6	15.3	4.4	-0.9	.	.
O=C(CCCn1c(=O)[nH]c2ccsc2c1=O)N1CCN(Cc2ccc3c(c2)OCO3)CC1	.	.	-19.4	-2.9	-5.9	-1.3%	10.1%
CCOc1ccccc1C(=O)NCC(=O)NNC(=O)CN(C)S(=O)(=O)c1ccc(Cl)cc1	.	.	-10.4	?	.	?	?
COc1ccc(NC(=O)CN2C(=O)C3(SCC(=O)N3c3cccc(OC)c3)c3ccccc32)cc1 (configuration not stated)	-0.3	.	.	.	.	.	.
COc1cc(CN2CCN(CCCc3ccccc3)CC2CCO)cc(OC)c1 (configuration not stated)	63.0*	65.3*	-22.8	5.3	-27.2	-0.4%	5.1%
COc1ccc(-c2c(-c3cc(OC)cc(OC)c3)n(C)c3ccc(-c4ccc5[nH]ccc5c4)cc23)cc1	.	.	-6.9	-3.0	14.1	3.5%	3.9%
COc1cccc(C(=O)NNC(=S)NC2CCCCC2)c1	55.7*	30.7*	-29.0	-7.8	-20.3	-4.3%	-5.3%
Cc1cccc(C(=O)NC(=S)NNC(=O)c2ccc(Cl)cc2)c1	74.7*	-0.9	-15.8	-2.2	-15.3	-12.7%	-9.1%
Cc1cc(C)cc(-n2c(SCC(=O)Nc3ccccc3F)nc3c(oc4ccccc43)c2=O)c1	.	.	.	.	15.6	.	.
CCOC(=O)N1CCC(N2CCCC(C(=O)c3ccccc3OC)C2)CC1 (configuration not stated)	73.7*	70.3*	10.1	?	-14.8	-2.4%	?
Cn1cncc1C#Cc1ccc2cc(CCO)oc(=O)c2c1	0.1	-1.3	-1.1	-1.5	8.4	6.8%	-4.9%
CCOC(=O)N1CCN(S(=O)(=O)CCNC(=O)c2ccc(F)cc2)CC1	.	-8.5	-1.5	-4.9	5.5	.	.
O=C1CSC(=Nc2ccccc2)N1Cc1ccccc1	.	.	-7.2	2.1	.	-5.3%	-1.1%
CC(C)(CO)NS(=O)(=O)c1ccc2c(c1)C(=O)c1cc(S(=O)(=O)NC(C)(C)CO)ccc1-2	2.7	-7.9	0.0	-1.4	-5.0	.	.
O=C(COc1ccc2oc(-c3ccccc3)cc(=O)c2c1)Nc1ccccc1	21.3	-12.7	-3.8	0.5	-16.4	12.6%	1.2%
CCN(C(=O)CSc1ncccn1)c1c(N)n(Cc2ccccc2)c(=O)[nH]c1=O	-0.5	7.4	-2.7	-3.2	-3.3	-7.1%	-4.0%
